High-throughput results deposited in PubChem by National Center for Advancing Translational Sciences (NCATS).
Compounds with a hit are over-represented: about 2.1% of the library has one in this group of screens.
FUS suppressor: qHTS for Suppressors of FUS Proteinopathy: Primary screen using FUS-linked yeast assay | S. cerevisiae FUS-expressing, growth rescue, OD600, 24 h | Potency, µM (series often up to 76.6 µM), hits mostly activators | actives 0.24% (n = 390,000); further: nearly all actives have a fitted effect of over 55% in size
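Cultures pregrown in 2.5% raffinose medium are shifted to minimal medium containing 2% galactose to express toxic FUS. Compounds are tested at several concentrations. After 24hr at 30C, growth is quantified at 600 nm absorbance.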
Abeta yeast res: qHTS for compounds that reverse cellular toxicity of Amyloid beta (A-beta) peptide in yeast: Primary Screen | yeast expressing A-beta42, growth rescue, OD600, 48 h; response scale: 0% DMSO, 100% iron-clioquinol control | AID 1347071, 2019 | Potency, µM (series often up to 46.1 µM), usual class: activators | actives 0.063% (n = 410,000); further: nearly all actives have a fitted effect of over 55% in size
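Growth rescue measured by 600 nm absorbance after 48 h yeast culture at 30 C with compound. Values normalized between DMSO and an equimolar ferric chloride plus clioquinol control.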
TDP43 rescue: qHTS of TDP-43 Inhibitors; actives 1.8% (n = 410,000); TDP-43 expressing yeast growth rescue, BacTiter-Glo, 24 h; Potency, µM (series often up to 46.1 µM), actives largely listed as activators; further: nearly all actives have a fitted effect of over 50% in size
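In this qHTS, compounds that restore growth of yeast expressing TDP-43 appear as activators. Cells (OD600=0.02, galactose medium, raffinose-pregrown) are incubated with compound 24 hr at 30 deg C and growth is quantified by BacTiter-Glo.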
aSyn rescue: qHTS of alpha-syn Inhibitors. Yeast expressing alpha-synuclein, growth rescue, BacTiter-Glo, 24 h. Potency, µM (highest dose often 46.1 µM), hits mostly activators. actives 0.14% (n = 370,000). AID 652106, 2013; further: nearly all actives have a fitted effect of over 65% in size
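Screening used galactose-induced yeast with toxic alpha-synuclein levels, exposed to compound for 24 hr at 30 deg C. Cell growth, read with BacTiter-Glo luminescence, gave the measured signal.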
Each line names hits and unclear results; the compound was inactive in the other large screens; ! = not confirmed by another sample. The call rests on the fitted dose curve; in most records, active means well fitted curve in the direction sought with a large enough effect; inconclusive means small, poorly fitted or top-dose-only effect, or another doubt; inactive means no such curve, though single readings can be large; an effect the other way counts as inactive or inconclusive.

O=S(=O)(c1cccc2nsnc12)N1CCN(c2ccccc2F)CC1	TDP43 rescue 15.8µM
Clc1ccc(C[n+]2csc3ccccc32)cc1	TDP43 rescue 25µM (no result: FUS suppressor)
O=C(CCSCc1cnn(-c2ccccc2)c1-n1cccc1)NCc1ccc(Cl)cc1	Abeta yeast res inconclusive, TDP43 rescue 20µM (no result: aSyn rescue)
CC1=CC(C)(C)NC(=S)N1C(C)c1ccccc1 (centres undefined)	Abeta yeast res 10µM
O=C(Nc1ccc(Cl)cn1)C1C(c2ccccc2)C1(Cl)Cl (centres undefined)	TDP43 rescue 13µM
Nn1c(SCC(=O)N2c3ccccc3Sc3ccc(Cl)cc32)nnc1-c1cc(-c2ccc(F)cc2)n[nH]1	FUS suppressor 14µM (no result: Abeta yeast res, TDP43 rescue, aSyn rescue)
CCOc1ccc(NC(=O)CN(c2ccc(Cl)cc2C)S(=O)(=O)c2ccccc2)cc1	FUS suppressor 22µM (no result: aSyn rescue)
O=C(NCc1ccccc1Cl)c1cc2ccccc2o1	TDP43 rescue 11µM (no result: aSyn rescue)
O=C(Nc1cccc(F)c1)c1ccc(CSc2ccccc2)o1	none
COc1cc(OC)c(NC(=O)Cn2ncn3c(cc4cc(C)ccc43)c2=O)cc1Cl	none (no result: aSyn rescue)
Cc1csc(NC(=O)c2cc3c(s2)CCCCC3)n1	none
O=C(NCc1cccs1)c1cccnc1Cl	none
CCOC(=O)c1ccc(NC2c3ccccc3C(=O)N2c2ccc(C)cn2)cc1 (centres undefined)	aSyn rescue 4µM
COCCNC(=S)N1CCC2CC1c1cc(-c3ccc4c(c3)OCO4)ccc12 (centres undefined)	FUS suppressor inconclusive, Abeta yeast res inconclusive, TDP43 rescue 22.4µM
COc1ccccc1N1CCN(C(=O)c2cc3c(s2)-c2ccccc2OC3)CC1	FUS suppressor inconclusive, TDP43 rescue 11µM!
CCc1nc(Nc2ccccc2OC)c2oc3ccccc3c2n1	TDP43 rescue 12.6µM
CCc1ccc(NCc2cc3ccc(OC)cc3n(CC(=O)Nc3ccc(C)c(Cl)c3)c2=O)cc1	none
O=C1CN(C(=O)c2ccc(S(=O)(=O)N3CCCC3)cc2)C(c2ccccc2)c2cc(Cl)ccc2N1 (centres undefined)	FUS suppressor inconclusive (no result: aSyn rescue)
C=C1CCC[C@]2(C)C[C@H]3OC(=O)C(CN4CCCCC4CO)[C@H]3CC12 (some centres undefined)	TDP43 rescue 13µM
O=C1C(=O)N(CCS(=O)(=O)c2ccccc2)c2ccc(F)cc21	none
O=C(COc1ccccc1Cl)Nc1ccc(N2CCCC2)cc1	none
CCOC(=O)C1CCN(S(=O)(=O)c2cc(-c3cc(C)no3)ccc2C)CC1	none (no result: aSyn rescue)
Cc1ccc(S(=O)(=O)NCc2c(Cl)cccc2Oc2ccccc2)cc1	TDP43 rescue 20µM
CCOC(=O)C1CCN(S(=O)(=O)c2ccc(Br)c(OCC)c2)CC1	FUS suppressor 5.6µM
C=C(C)Cn1c(-c2ccccc2)nc2ccccc21	none
COc1ccc(-c2cc(-c3ccccc3)c(C#N)c(S(C)=O)n2)cc1 (centres undefined)	TDP43 rescue 18µM
O=C(NCCN1CCOCC1)c1ccc2ccccc2c1	none (no result: FUS suppressor)
CS(=O)(=O)c1ccccc1COC(=O)Nc1ccc(Cl)cc1	TDP43 rescue 13µM
CCN(CC)S(=O)(=O)c1ccc(N2CCOCC2)c(NC(=O)c2ccc(F)cc2)c1	TDP43 rescue inconclusive
Cc1noc(C)c1COc1ccc(CC(=O)NCCc2ccccc2)cc1	none
O=C(NC(=S)Nc1ccc(F)cc1)C1CCCCC1	Abeta yeast res 5µM
CCOC(=O)c1c(C)[nH]c(C)c1C(=O)COC(=O)Cc1n[nH]c(=O)c2ccccc12	none
O=C(OCC(=O)N1CCOCC1)c1ccccc1OCc1ccccc1	none
O=c1[nH][nH]c2c1[C@H](c1ccc(F)cc1)O[C@H](CCC(F)(F)F)C2	TDP43 rescue 20µM, aSyn rescue inconclusive
COc1ccc([C@H]2CC(=O)C=C(c3ccc4cc[nH]c4c3)C2)cc1	TDP43 rescue 25µM
O=Cc1ccc(-c2ccc(Cl)cc2Cl)[nH]1	TDP43 rescue 20µM
COc1ccccc1N1CCN(C(=O)/C=C/c2ccc3c(c2)OCO3)CC1	TDP43 rescue inconclusive
Cc1ccc(SCc2nc(N)nc(Nc3ccccc3C)n2)cc1C	FUS suppressor inconclusive, TDP43 rescue 18µM
COc1ccc(-c2csc(C(C)(O)c3cccc(F)c3)n2)cc1OC (centres undefined)	TDP43 rescue 35µM
CCCCOc1ccc(C2c3c(oc4ccc(C)cc4c3=O)C(=O)N2CCCN(C)C)cc1OCC (centres undefined)	none (no result: aSyn rescue)
